Source: PubChem
Hits are enriched below; roughly 19% of the tested compounds scored in any of these assays.
HepG2 tox – HepG2 cytotoxicity, counter-screen for TGF-b inhibitors. HepG2 CAGA-GFP viability, ATP luminescence, 18 h. Potency, µM (top dose mostly 46.1 µM), for the others: at the top dose activity change, negative = cytotoxicity, most hits filed as cytotoxic. actives 0.76% (n = 410,000). AID 588856; also: potency is read from the fitted curve at half-maximal effect
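CellTiter-Glo luminescence gave cytotoxicity after 18 hours at 37 degrees C. The cells were HepG2 CAGA-GFP in 1% FBS DMEM, stimulated with 500 pg/mL TGF-beta after compound addition. %Activity was normalised to no-cell wells (complete cell-killing) and DMSO (no toxicity), and curves were fitted and classified.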
TGFb SMAD3 inh – blocks TGF-b signaling; HepG2 CAGA-GFP TGF-b/SMAD3 reporter, GFP fluorescence, 18 h; TGF-beta stimulated, 500 pg/mL final; actives 1.2% (n = 410,000); Potency, µM (top dose mostly 46.1 µM), inactives show at the highest dose activity, negative = inhibition, most hits filed as inhibitors; also: potency is read from the fitted curve at half-maximal effect; % is scaled to controls: 0 for no effect and ±100 for the full control effect; nearly all actives have a fitted effect of over 65% in size
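TGF-beta reporter screen: HEPG2 CAGA-GFP, 1% FBS, 500 pg/mL TGF-beta final, 18 h; per-cell GFP summed per well; curves fitted and categorized by class.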
IL-1B inflam inh – inhibitors of inflammasome signaling (IL-1 beta secretion); actives 4.7% (n = 360,000); THP-1 LPS/ATP IL-1B secretion, AlphaLISA, 16 h; hits give low values; activity change, % at 57.5 µM; in the data active = activity change below about -50%; inconclusive = mostly about -30% to -49%; also: % is scaled to controls: 0 for no effect and ±100 for the full control effect
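THP-1 cells pretreated 1 hr with compounds (up to 57.5 uM final), then stimulated with LPS (250 ng/mL final) plus ATP (1.25 mM final); secreted IL-1B measured by AlphaLISA after 16 hr, decreased signal indicating inhibition.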
DT40 TDP1 CPT – growth inhibition of DT40 Tdp1-/-;hTDP1 cells with camptothecin (screen for TDP1 inhibitors) | chicken DT40 Tdp1-/-;hTDP1 cells + 20 nM CPT, ATP luminescence, 48 h | Potency, µM (doses to about 46.2 µM), without a hit: at the top dose activity change, negative = growth inhibition, most hits filed as inhibitors | actives 12% (n = 420,000); also: potency is read from the fitted curve at half-maximal effect; % is scaled to controls: 0 for no effect and ±100 for the full control effect; nearly all actives have a fitted effect of over 55% in size
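Chicken DT40 Tdp1-/- cells complemented with human TDP1, 400 cells/well, exposed to compounds plus 20 nM camptothecin for at least 48 h at 37 C; viability read as ATP content by CellTiter-Glo luminescence.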
S-ASM inh – blocks human secretory acid sphingomyelinase. placental ASM, HMU-PC fluorogenic substrate, 60 min. Potency, µM (series often up to 57.5 µM), without a hit: at the highest dose activity change, negative = inhibition, usual class: inhibitors. actives 0.006% (n = 340,000). AID 504937; also: potency is read from the fitted curve at half-maximal effect
Target sequence (P17405 47-631 limits assumed): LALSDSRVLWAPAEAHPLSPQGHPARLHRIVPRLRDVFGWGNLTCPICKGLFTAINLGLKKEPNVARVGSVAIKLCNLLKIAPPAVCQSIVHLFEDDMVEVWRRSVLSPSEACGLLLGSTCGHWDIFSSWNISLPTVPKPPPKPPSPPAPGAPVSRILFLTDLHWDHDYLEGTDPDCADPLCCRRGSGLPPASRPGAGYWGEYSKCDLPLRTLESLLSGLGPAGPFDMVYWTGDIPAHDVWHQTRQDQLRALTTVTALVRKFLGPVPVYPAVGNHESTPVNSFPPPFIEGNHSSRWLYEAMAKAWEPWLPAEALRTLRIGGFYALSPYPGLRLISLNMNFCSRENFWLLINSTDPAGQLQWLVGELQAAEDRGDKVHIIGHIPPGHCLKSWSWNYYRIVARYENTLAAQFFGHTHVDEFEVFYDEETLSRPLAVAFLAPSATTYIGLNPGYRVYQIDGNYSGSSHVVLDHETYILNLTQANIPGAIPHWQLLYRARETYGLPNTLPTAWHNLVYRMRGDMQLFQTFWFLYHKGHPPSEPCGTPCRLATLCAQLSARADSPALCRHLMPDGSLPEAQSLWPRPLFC
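qHTS format. ASM enzyme prepared from human placenta hydrolyses the fluorogenic substrate HMU-PC0 (9 uM final) over 60 min at 37 °C after a 10 min compound preincubation.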
TDP1 cell noCPT – qHTS for Inhibitors of human tyrosyl-DNA phosphodiesterase 1 (TDP1): qHTS in cells in absence of CPT | Potency, µM (top dose mostly 46.2 µM), without a hit: at the top dose activity change, negative = growth inhibition, usual class: inhibitors | DT40 Tdp1-/- hTDP1 cells, no CPT, ATP luminescence, 48 h | actives 15% (n = 420,000); also: potency is read from the fitted curve at half-maximal effect; % is scaled to controls: 0 for no effect and ±100 for the full control effect; nearly all actives have a fitted effect of over 55% in size
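Chicken DT40 Tdp1-/- cells stably complemented with human TDP1 were seeded at 400 cells/well with DMSO in place of 20 nM camptothecin. After compound pinning, cells grew at least 48 hr at 37 °C; viability read by CellTiter-Glo luminescence.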
An asterisk follows results filed as active; ? = inconclusive; . = no result shown; [ ] = another dose, or the depositor's remark. Unless noted, calls follow the shape of the dose curve; as a rule, active = well fitted curve in the direction sought with a large enough effect; inconclusive = small, poorly fitted or top-dose-only effect, or another doubt; inactive = no such curve, though single readings can be large; an effect the other way counts as inactive or inconclusive.

SMILES	HepG2 tox	TGFb SMAD3 inh	IL-1B inflam inh	DT40 TDP1 CPT	S-ASM inh	TDP1 cell noCPT
Cc1cccc(C)c1NC(=O)CNCC(=O)Nc1c(C)cccc1C	4%	2%	19	-7%	19%	-10%
O=S(=O)(Nc1cccc2cccnc12)c1ccc2ccccc2c1	-24%	?	.	.	.	.
COc1ccc(NC(=O)c2cnc(SC)nc2)cc1	4%	7%	9	15µM*	-1%	12µM*
Cc1ccc(SCc2c(C#N)c3ccccc3n2C)cc1	-1%	?	-3	21µM*	-2%	21µM*
CCOc1ccc(-c2cnc3n2CCC3)cc1	-1%	-2%	-20	?	3%	?
COc1ccccc1CNC(=O)c1cc(S(=O)(=O)N2CCN(c3ccccc3)CC2)ccc1Cl	1%	?	-5	?	-2%	?
Cc1noc(C)c1S(=O)(=O)N(CC(=O)NC(C)c1ccccc1)c1ccc(C(C)C)cc1 (stereo not drawn)	-36%	?	-53*	?	10%	?
Cc1ccc(-n2c(SCC(=O)NCc3ccccc3)nc3c([nH]c4ccccc43)c2=O)cc1	-22%	-22%	.	?	.	-29%
CCN(CC)S(=O)(=O)c1ccc(/C=C/C(=O)Nc2ccc(F)cc2F)cc1	-44%	-28%	-4	?	2%	13µM*
CCCNC(=O)NC(=O)CSc1nc2ccccc2n1CC(C)C	-4%	-1%	2	?	-1%	?
Cc1ccc(-c2csc(-c3cc4c([nH]c3=O)CC(c3ccccc3)CC4=O)n2)cc1 (stereo not drawn)	-18%	31%	.	1.5µM*	.	1.3µM*
CCCCCCCCCCN(CCCCCCCCCC)c1ccc(/C=C/c2ccnc3ccccc23)cc1	-2%	-2%	.	-24%	.	-28%
CCOC(=O)C1=NNC(C(=O)OCC)C1C(=O)OCC (stereo not drawn)	-4%	-5%	-6	-14%	5%	?
COc1ccc(CCNC(=O)c2ccc3nc(-c4ccco4)c(-c4ccco4)nc3c2)cc1OC	-42%	2%	-53*	21µM*	361%	21µM*
CCOC(=O)c1cc2c(ccn2-c2ccc(F)cc2)n1CC(=O)N(CC)CC	-40%	0%	?	?	-2%	23µM*
CC1(c2nc3ccccc3[nH]2)CCCC2=Nc3ccccc3CN21 (stereo not drawn)	.	.	-14	?	.	18µM*
C=CCn1c(SC(C)C(N)=O)nc2sc(CC)cc2c1=O (stereo not drawn)	-13%	-1%	56	-2%	-1%	?
COc1ccc(CCn2c(=O)c3cccnc3n(CC(=O)Nc3c(C)cc(C)cc3C)c2=O)cc1OC	0%	-5%	.	-19%	.	?
COc1ccc(NC(=O)COC(=O)c2ccc3c(c2)OCCO3)cc1	17%	0%	21	?	.	?
Cn1c(=O)c2sccc2n2c(CCCC(=O)NC3CCCCC3)nnc12	-1%	2%	.	-15%	.	-3%
COc1ccccc1NC(C)C(=O)c1c[nH]c2ccccc12 (stereo not drawn)	-22%	-21%	.	11µM*	.	?
CC(C)C1Nc2c(O)cc(Cl)c([N+](=O)[O-])c2C2C=CCC21 (stereo not drawn)	-36%	13µM*	65	?	-14%	?
N#CCCN(Cc1cccnc1)S(=O)(=O)c1ccc2ccccc2c1	10µM*	-3%	2	?	5%	-26%
COC(=O)c1ccc(NC(=O)CN(c2cccc(C(F)(F)F)c2)S(C)(=O)=O)cc1	-13%	-9%	.	23µM*	.	4.6µM*
CCOC(=O)[C@]12CCCC=C1N(Cc1ccco1)C(=O)[C@H](CC(=O)NCc1cccs1)C2	.	.	-12	?	.	26µM*
SMILES	HepG2 tox	TGFb SMAD3 inh	IL-1B inflam inh	DT40 TDP1 CPT	S-ASM inh	TDP1 cell noCPT
CCC1=C(c2ccc(C)cc2)S(=O)(=O)N=C1N1CCC(C(=O)Nc2ccccc2C(=O)OC)CC1	-18%	?	.	?	.	18µM*
COCc1ccc(CN2CCC(C(=O)Nc3cccc(-c4cscn4)c3)CC2)o1	-11%	-10%	-73*	?	-4%	-25%
CCOc1ccc2nc(SCC(=O)N3CCN(C(=O)c4ccco4)CC3)sc2c1	-77%	-21%	-13	?	-1%	12µM*
O=C(NCCc1ccccn1)c1cc(-c2cccc3ccccc23)nc2ccccc12	-11%	-17%	-14	26µM*	9%	?
Cc1ccccc1-c1cnc(-c2ccncc2)nc1C1CCCN(Cc2ccccc2O)C1 (stereo not drawn)	.	.	.	-5%[9.04 µM]	.	?
CN1OC[C@@H]2CN(C(=O)CCc3ccccc3)[C@H](c3cccc(N4CCOCC4)c3)C[C@@H]21	0%	-1%	-5	3%	4%	14%
CCc1nc(Sc2nnnn2-c2ccccc2)c2c3c(sc2n1)CCCC3	-4%	0%	-81*	16µM*	-4%	18µM*
CCCOc1ccc(CC2C(=O)Nc3ccc(Br)cc32)cc1 (stereo not drawn)	-95%	11µM*	.	?	.	18µM*
Cc1ccc(Cl)cc1N1CCN(C(=O)CCNS(=O)(=O)c2ccc3c(c2)CCN3C(=O)C2CC2)CC1	-17%	-14%	.	8.2µM*	.	23µM*
Cc1ccc(CNC(=O)CCc2c(C)nn(-c3ccc(N4CCCCC4)nn3)c2C)cc1	-6%	-60%	.	?	.	?
CCNC(=O)N(C)[C@H]1C[C@H]2c3[nH]c4ccccc4c3CCN2C[C@H]1[C@H](C)O	-1%	-1%	18	-17%	.	5%
Cc1ccc(N(C)S(=O)(=O)c2csc(C(N)=O)c2)cc1C	-14%	2%	0	-22%	-1%	-13%
O=C(Nc1ccccc1Cl)c1ccc2c(c1)N(Cc1ccc(F)cc1)C(=O)CS2=O (stereo not drawn)	-92%	-3%	-6	16µM*	-1%	?
COc1ccc(NC(=O)CSc2nc3c(c(=O)[nH]2)CN(Cc2ccccc2)CC3)cc1Cl	-18%	-17%	.	?	.	?
COC(=O)CN(c1ccccc1[N+](=O)[O-])S(=O)(=O)c1ccccc1	8%	13%	15	15%	-3%	3%
CN1OC[C@@H]2CN(S(=O)(=O)c3cccc4ccccc34)[C@H](c3ccc(-c4cccnc4)cc3)C[C@@H]21	-26%	4%	-19	?	.	18µM*
COc1ccc(NC(=S)Nc2cccc(S(=O)(=O)N3CCCCC3)c2)cc1	-15%	?	3	?	-12%	?
